Test [1] in a line: qHTS Assay for Identifying Gametocytocidal Compounds (AID 743244). Further: potency means the concentration at half of the fitted maximal effect.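 On max response: on the % scale 0 is the no-effect control and ±100 the full control effect; actives lower the fluorescent signal which means gametocytes are killed.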 The following applies: P. falciparum 3D7 stage III-V gametocytes, alamarBlue, 72 h; max response: stronger effect = lower value. In a few lines:
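Viability read-out was resazurin reduction (alamarBlue, 24 h) measured at Ex 525/Em 598 nm. Beforehand, late-stage (III-V) 3D7 P. falciparum gametocytes at 20,000 cells/well were incubated with compound 72 h at 37C under 5% CO2.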
On the technique in general: Quantitative high-throughput screening tests each substance at several concentrations.

Test [2] in a line: qHTS profiling of the MIPE4 collection as inhibitors of Plasmodium falciparum (3D7) proliferation (AID 743344; call rule not given here;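 further: scaled between DMSO vehicle wells and 0.29 µM artemisinin as full inhibition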). The following applies: P. falciparum 3D7 in erythrocytes, SYBR Green DNA fluorescence, 72 h; at 28.5 µM (top of the series) unless noted. In a few lines: (§1)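 Erythrocytes infected with P. falciparum (0.3% parasitemia, 2.5% hematocrit) incubated with compounds 72 h at 37 C, 5% CO2. Lysis with saponin/Triton buffer containing SYBR Green I, overnight at room temperature in the dark; DNA fluorescence (485/535 nm) normalised to 0.29 uM artemisinin and DMSO.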

Test [3] in a line: qHTS profiling of the MIPE4 collection as inhibitors of Plasmodium falciparum (DD2) proliferation (AID 743345; call rule not given here). Conditions: P. falciparum Dd2 in erythrocytes, SYBR Green DNA, 72 h; at 28.5 µM (top of the series) unless noted. The procedure, abridged:
as §1

Test [4] is described as follows: qHTS assay for small molecule agonists of the antioxidant response element (ARE) signaling pathway measured by Nrf2-dependant transcriptional activity (AID 720636; active means well fitted curve in the direction sought with a large enough effect in the repeat runs; an effect the other way counts as inactive or inconclusive;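 further: HepG2 cells with an ARE-driven luciferase reporter; % of control where 0% means no effect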). In a few lines:
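In HepG2 cells engineered with an Nrf2-responsive luciferase gene, ARE induction was quantified as luminescence after 16 hr compound treatment at 37 C.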

A short description of test [5]: qHTS assay for small molecule agonists of the antioxidant response element (ARE) signaling pathway measured by Nrf2-dependant transcriptional activity - cell viability counter screen (AID 720653; active means well fitted curve in the direction sought with a large enough effect in the repeat runs; an effect the other way counts as inactive or inconclusive; further: on the % scale 0 is the no-effect control and ±100 the full control effect). Conditions: ARE-bla HepG2 viability, CellTiter-Glo ATP luminescence, 16 h; max response: stronger effect = lower value. The procedure, abridged: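 ARE-bla HepG2 cells (2,000/well) rested 5 hrs at 37C/5% CO2, then exposed to compounds in DMSO for 16 hrs. Viability was read in the same wells as intracellular ATP by luminescence, 30 min at room temperature after reagent addition.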

Test [6] can be described thus: qHTS assay for cell viability of HEK293 cells (AID 743288). Further: on the % scale 0 is the no-effect control and ±100 the full control effect; nearly all actives have a fitted effect of over 50% in size. Conditions: ATP luminescence (CellTiter-Glo), 18 h; max response: stronger effect = lower value. The procedure, abridged: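 HEK293 parental, 2,000 cells/well; ≥5 h pre-incubation 37 C; pintool compound addition; 18 h, 37 C; CellTiter-Glo 30 min RT; luminescence read.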
A short description of test [7]: qHTS assay for cell viability of the p53RE-bla HCT-116 cell line (AID 743292). Further: on the % scale 0 is the no-effect control and ±100 the full control effect; nearly all actives have a fitted effect of over 55% in size. In a few lines: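 Intracellular ATP of p53RE-bla HCT-116 cells measured by luciferase luminescence following 16 h compound incubation at 37 C; DMSO-only wells served as vehicle controls.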
Test [8] in a line: qHTS assay for small molecule antagonists of the retinoid-related orphan receptor gamma (ROR-gamma) signaling pathway - cell viability counter screen (AID 720652; active means well fitted curve in the direction sought with a large enough effect in the repeat runs; an effect the other way counts as inactive or inconclusive;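 further: CHO reporter cells with doxycycline-induced ROR-gamma expression; compound exposure lasted 16 hr before ATP read; on the % scale 0 is the no-effect control and ±100 the full control effect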). The procedure, abridged:
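Cytotoxicity is quantified via intracellular ATP (CellTiter-Glo luminescence) in doxycycline-induced CHO ROR response element-luciferase reporter cells treated with compound for 16 hr at 37 C, 5% CO2.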

Where “and” joins values, the source holds several entries; their conditions need not be identical. Equal values may be shown once. Inconclusive results are not listed. Calls of active or inactive are those of the source. Unless noted, the call rests on the fitted dose curve; in most records, active means well fitted curve in the direction sought with a large enough effect; inconclusive means small, poorly fitted or top-dose-only effect, or another doubt; inactive means no such curve, though single readings can be large; an effect the other way counts as inactive or inconclusive.

Consider `CO[C@@H]1[C@@H](OC(N)=O)[C@@H](O)[C@H](Oc2ccc3c(O)c(NC(=O)c4ccc(O)c(CC=C(C)C)c4)c(=O)oc3c2C)OC1(C)C`, for which the max response in test [1] is 1.46% (inactive). The molecule also registered a parasite growth, % of DMSO control in test [2] of 61%. In addition, in test [3], the parasite growth remaining, % of DMSO control (lower = more inhibition) came to 75.8%.
On to `S=P(N1CC1)(N1CC1)N1CC1`, for which, in test [4], the result was inactive. Also, the max response in test [5] is -3.97% (inactive); in test [1], 9.1% (inactive) and 8.65% (inactive); in test [6], -14.8% (inactive). For the same molecule, the Potency result in test [7] is “inactive”. This molecule also showed a parasite growth, % of DMSO control in test [2] of 11.7%. The parasite growth remaining, % of DMSO control (lower = more inhibition) in test [3] worked out at 24.7%.
With `CC(C)Cn1cnc2c(N)nc3ccccc3c21`, the max response in test [1] is -6.2% (inactive). Also, the parasite growth, % of DMSO control in test [2] was 43.4%. In test [3], the parasite growth remaining, % of DMSO control (lower = more inhibition) worked out at 74.5%.
In the same order, the values of `NCCCC(O)(P(=O)(O)O)P(=O)(O)O` are 14.9% (inactive), 96% and 107%.
The matching figures for `Nc1[nH]c(=O)ncc1F`: -2.11% (inactive), 408% and 104%.
In the same order, the values of `CCCOc1ccc(C(=O)OCCN(CC)CC)cc1N` are 14.8% (inactive), 100% and 88.7%.
Consider `OC(Cn1cncn1)(Cn1cncn1)c1ccc(F)cc1F`, for which the molecule was called inactive in test [4]. The max response in test [5] is 0.0873% (inactive); in test [1] it was -0.14% (inactive); in test [6], -6.93% (inactive). In addition, the Potency entry in test [7] is “inactive”. In test [3], the parasite growth remaining, % of DMSO control (lower = more inhibition) was determined as 101%.
Consider `NC(N)=NC(N)=NCCc1ccccc1`, for which the call in test [4] was inactive. For the same molecule, the Potency entry in test [8] and in test [7] was “inactive” throughout. Also, the max response in test [5] was -24.7% (inactive) and -24.4% (inactive); in test [1], 18.8% (inactive) and 0.965% (inactive); in test [6], -5.89% (inactive) and -15.7% (inactive). Also, in test [3], the parasite growth remaining, % of DMSO control (lower = more inhibition) came to 38.8%.
As to `CC(C)OC(=O)OCOP(=O)(CO[C@H](C)Cn1cnc2c(N)ncnc21)OCOC(=O)OC(C)C`, the max response in test [1] is 5.62% (inactive) and 30.5% (inactive).
In the case of `N=C(N)c1ccc(OCCCCCOc2ccc(C(=N)N)cc2)cc1`, the molecule was called inactive in test [4]. Besides, the Potency result in test [8] and in test [7] was “inactive” in each case. Also, the max response in test [5] is -9.35% (inactive) and -16.5% (inactive); in test [6], -23.8% (inactive) and -12.7% (inactive). Also, in test [1], the Potency is 6.31 µM (active). The parasite growth remaining, % of DMSO control (lower = more inhibition) in test [3] was determined as 6.09%.
In the case of `C1CCC(C(CC2CCCCN2)C2CCCCC2)CC1` (stereo unspecified), in test [1], the Potency is 10 µM (active). The molecule further gave a parasite growth, % of DMSO control in test [2] of 6.92%. Further, the parasite growth remaining, % of DMSO control (lower = more inhibition) in test [3] came to 7.9%.
Consider `CC(=O)[C@H]1CC[C@H]2[C@@H]3CC=C4C[C@@H](O)CC[C@]4(C)[C@H]3CC[C@]12C`, for which the max response in test [1] was 11.7% (inactive). Besides, the parasite growth, % of DMSO control in test [2] worked out at 89.9%. The parasite growth remaining, % of DMSO control (lower = more inhibition) in test [3] amounted to 88.9%.
As for `CC[C@H](C)C(=O)O[C@H]1C[C@@H](C)C=C2C=C[C@H](C)[C@H](CC[C@@H]3C[C@@H](O)CC(=O)O3)[C@H]21`, the molecule was called inactive in test [4]. For the same molecule, the max response was -3.79% (inactive) in test [5], 4.74% (inactive) in test [1] and -9.34% (inactive) in test [6]. Further, in test [7], the Potency result is “inactive”. The same molecule had a parasite growth, % of DMSO control in test [2] of 73.9%. Also, the parasite growth remaining, % of DMSO control (lower = more inhibition) in test [3] came out at 103%.
